Only a selection was taken, and the strongest signals are over-represented in it overall.
Key:
Assay in all cases: glycan array binding signal (z-score within array); higher = stronger binding
Settings in all cases: glycan notation: IUPAC condensed, linker removed
[1] = target: Fuc(a1-2)Gal(b1-3)[Fuc(a1-4)]GlcNAc
Procedure, shortened: (§1)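 Negative Z-scores can be read as non-binding. The Z-score is calculated within each array and then averaged across arrays of one protein sequence at different concentrations or buffers and across linkers. Arrays, 3228 in all, were curated from the Consortium for Functional Glycomics database and kept only where the protein sequence was available.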

[2] = target: Fuc(a1-2)Gal(b1-4)[Fuc(a1-3)]GlcNAc(b1-2)Man(a1-3)[Fuc(a1-2)Gal(b1-4)[Fuc(a1-3)]GlcNAc(b1-2)Man(a1-6)]Man(b1-4)GlcNAc(b1-4)GlcNAc
Procedure, shortened: as §1

[3] = target: Fuc(a1-2)[GalNAc(a1-3)]Gal(b1-4)GlcNAc(b1-2)Man(a1-3)[Fuc(a1-2)[GalNAc(a1-3)]Gal(b1-4)GlcNAc(b1-2)Man(a1-6)]Man(b1-4)GlcNAc(b1-4)GlcNAc
Procedure, shortened: as §1

[4] = target: Fuc(a1-3)[Gal(b1-4)]GlcNAc
Procedure, shortened: as §1

[5] = target: Fuc(a1-3)[Gal(b1-4)]GlcNAc(b1-4)Gal(b1-4)[Fuc(a1-3)]GlcNAc
Procedure, shortened: as §1

[6] = target: Gal(b1-3)[Fuc(a1-4)]GlcNAc(b1-2)Man(a1-3)[Gal(b1-3)[Fuc(a1-4)]GlcNAc(b1-2)Man(a1-6)]Man(b1-4)GlcNAc(b1-4)GlcNAc
Procedure, shortened: as §1

[7] = target: Gal(b1-4)GlcNAc(b1-2)Man(a1-3)[GlcNAc(b1-2)Man(a1-6)]Man(b1-4)GlcNAc(b1-4)GlcNAc
Procedure, shortened: as §1

[8] = target: Gal(b1-4)GlcNAc(b1-3)GalNAc
Procedure, shortened: as §1

[9] = target: Gal(b1-4)GlcNAc(b1-3)[GlcNAc(b1-6)]Gal(b1-4)GlcNAc
Procedure, shortened: as §1

[10] = target: Gal3S(b1-3)[Fuc(a1-4)]GlcNAc
Procedure, shortened: as §1

[11] = target: Gal3S(b1-4)[Fuc(a1-3)]Glc6S
Procedure, shortened: as §1

GalNAc(a1-3)Gal = target: GalNAc(a1-3)Gal
Procedure, shortened: as §1

[12] = target: GalNAc(b1-3)Gal(a1-6)Gal(b1-4)Glc
Procedure, shortened: as §1

Glc(b1-6)Glc = target: Glc(b1-6)Glc
Procedure, shortened: as §1

[13] = target: GlcNAc(a1-4)Gal(b1-4)GlcNAc(b1-3)Gal(b1-4)GlcNAc(b1-3)Gal(b1-4)GlcNAc
Procedure, shortened: as §1

[14] = target: GlcNAc(a1-4)Gal(b1-4)GlcNAc(b1-3)Gal(b1-4)[Fuc(a1-3)]GlcNAc(b1-3)Gal(b1-4)[Fuc(a1-3)]GlcNAc
Procedure, shortened: as §1

[15] = target: GlcNAc(b1-2)Gal(b1-3)GalNAc
Procedure, shortened: as §1

[16] = target: GlcNAc(b1-2)Man(a1-3)[GlcNAc(b1-2)Man(a1-6)]Man(b1-4)GlcNAc(b1-4)[Fuc(a1-6)]GlcNAc
Procedure, shortened: as §1

GlcNAc(b1-3)Gal = target: GlcNAc(b1-3)Gal
Procedure, shortened: as §1

[17] = target: GlcNAc(b1-3)Gal(b1-3)GalNAc
Procedure, shortened: as §1

[18] = target: Neu5Ac(a2-3)Gal(b1-3)[Neu5Ac(a2-6)]GalNAc
Procedure, shortened: as §1

[19] = target: Neu5Ac(a2-3)Gal(b1-4)GlcNAc(b1-3)Gal(b1-4)[Fuc(a1-3)]GlcNAc
Procedure, shortened: as §1

[20] = target: Neu5Ac(a2-3)Gal(b1-4)[Fuc(a1-3)]GlcNAc(b1-3)GalNAc
Procedure, shortened: as §1

[21] = target: Neu5Ac(a2-3)Gal(b1-4)[Fuc(a1-3)]GlcNAc(b1-6)[Gal(b1-3)]GalNAc
Procedure, shortened: as §1

[22] = target: Neu5Ac(a2-3)Gal6S(b1-4)GlcNAc
Procedure, shortened: as §1

[23] = target: Neu5Ac(a2-6)Gal(b1-4)GlcNAc(b1-2)Man(a1-3)[GlcNAc(b1-2)Man(b1-4)GlcNAc(b1-2)Man(a1-6)]Man(b1-4)GlcNAc(b1-4)GlcNAc
Procedure, shortened: as §1

[24] = target: Neu5Ac(a2-6)GlcNAc(b1-4)GlcNAc(b1-4)GlcNAc
Procedure, shortened: as §1

[25] = target: Neu5Ac9Ac(a2-3)Gal(b1-4)GlcNAc
Procedure, shortened: as §1

[26] = target: Neu5Gc(a2-3)Gal(b1-4)GlcNAc
Procedure, shortened: as §1

B1: BSR4 (Toxoplasma gondii), Q95NL6 (protein)
chain: MVMMGSMQQRRGGLRSNARQLLAVCMSGVVFFSSGQAVADNLLEGLLHRTLQQQVEVTSRLTVAGSDAKCDFFTPATQDSPPVSGSLTLSKGRMTATFECSATQALSISTIPTNIEQNVCDPKKTTNGTVCQFGANGSAGTEVTLKDLLETDRIVNWKVNEQREESNKSQKWSLELHNEDLPLTDKAFVVGCQATSAARGTESGKTAACKLTVNVEARASSLAENNVVTCAYGKGSNPNPVEVEMSTEKNTLTINCGSDGSLQPTTYAEEYCVADSKDVNRCSTTRFVEIFPKFLKSWWVTETQKRTSATLTIPQTDLPEADQQFLVGCVPKKTAPEDPKKDKESGTETGAPTSCTVLVTVKAASSASHASPTVQILAAASSAAA
glycan array binding signal (z-score) [1]: 0.187
glycan array binding signal (z-score) [2]: 1.41
glycan array binding signal (z-score) [3]: -0.071
glycan array binding signal (z-score) [4]: 0.23
glycan array binding signal (z-score) [5]: 1.44
glycan array binding signal (z-score) [6]: 1.39
glycan array binding signal (z-score) [7]: -0.349
glycan array binding signal (z-score) [8]: 0.454
glycan array binding signal (z-score) [9]: 0.261
glycan array binding signal (z-score) [10]: 5.04
glycan array binding signal (z-score) [11]: 0.993
glycan array binding signal (z-score) (GalNAc(a1-3)Gal): -0.538
glycan array binding signal (z-score) [12]: -0.617
glycan array binding signal (z-score) (Glc(b1-6)Glc): -0.765
glycan array binding signal (z-score) [13]: -0.25
glycan array binding signal (z-score) [14]: 1.8
glycan array binding signal (z-score) [15]: 0.324
glycan array binding signal (z-score) [16]: 7.79
glycan array binding signal (z-score) (GlcNAc(b1-3)Gal): -0.636
glycan array binding signal (z-score) [17]: 1.23
glycan array binding signal (z-score) [18]: 0.026
glycan array binding signal (z-score) [19]: 0.289
glycan array binding signal (z-score) [20]: 3.61
glycan array binding signal (z-score) [21]: 1.73
glycan array binding signal (z-score) [22]: -0.227
glycan array binding signal (z-score) [23]: -0.667
glycan array binding signal (z-score) [24]: -0.434
glycan array binding signal (z-score) [25]: 0.407
glycan array binding signal (z-score) [26]: -0.102
